Bioassay records as filed in PubChem.
CYP2C9 act = CYP2C9 (human) activation; P11712; recombinant CYP2C9, luciferin-H conversion, luminescence; hits give high values; factor 1 = untreated enzyme, 0 = blocked; activation factor at 5 µM; 1.4% of 96,000 active;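 active means activation factor of 2 or more for CYP2C9 at a 5 µM dose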
Target sequence (P11712 whole entry, looked up): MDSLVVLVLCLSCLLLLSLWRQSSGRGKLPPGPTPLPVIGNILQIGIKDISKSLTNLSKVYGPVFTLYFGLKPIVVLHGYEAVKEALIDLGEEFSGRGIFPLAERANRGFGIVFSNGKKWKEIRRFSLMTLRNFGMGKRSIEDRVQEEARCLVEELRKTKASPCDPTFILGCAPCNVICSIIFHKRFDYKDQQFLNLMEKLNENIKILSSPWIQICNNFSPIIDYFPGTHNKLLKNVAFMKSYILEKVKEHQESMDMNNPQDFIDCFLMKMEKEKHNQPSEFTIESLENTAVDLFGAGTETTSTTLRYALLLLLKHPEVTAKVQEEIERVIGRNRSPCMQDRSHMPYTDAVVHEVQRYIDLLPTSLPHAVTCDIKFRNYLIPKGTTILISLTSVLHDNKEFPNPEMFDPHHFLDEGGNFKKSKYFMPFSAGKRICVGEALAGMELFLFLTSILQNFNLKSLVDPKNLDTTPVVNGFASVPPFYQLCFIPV
PostGolgi ctrl = yeast control strain growth, post-Golgi counter-screen | inhibition, % at 10 µM | efflux-deficient yeast background strain, growth absorbance A615, 16 h | AID 738 | 5% of 98,000 active
CYP2C9 inhib = blocks human cytochrome P450 2C9; 20% of 96,000 active; AID 777; P11712; CYP2C9 Supersomes, luciferin-H conversion, luminescence; inhibition, % at 5 µM;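 active means blocking of liver enzyme CYP2C9 beyond about 50% at 5 µM, limit read from the data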
CYP2C19 activ = increases human CYP2C19 enzyme activity | activation factor at 5 µM | 96,000 tested, under 10 active | recombinant CYP2C19, luciferin-H EGE luminescence; hits give high values; 0 = fully inhibited enzyme, 1 = untreated enzyme | P33261;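 active means activation factor of at least 2 at 5 µM in the primary screen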
PostGolgi yeast = growth inhibition of a yeast mutant, post-Golgi transport screen; post-Golgi transport phenotypic cell assay; 0.9% of 98,000 active; inhibition, % at 10 µM; AID 739;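 further: yeast cells grown in 1536-well plates; yeast grown about 18 h at 30C before absorbance read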
CYP2C19 inh = inhibitors of human CYP2C19. P33261. CYP2C19 Supersomes, luciferin-H EGE luminescence, 30 min. inhibition, % at 5 µM. 21% of 96,000 active. AID 778;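 active means CYP2C19 inhibition above a set limit at 5 µM in the primary screen, cut at about 50% in these data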
Hits are given with their value; . = inactive. A selection: hits, their analogues and other compounds. The true share with any hit is near 32%. Unless noted, no stated cut-off is given here; in the data, active means inhibition above about 30%; inactive means the rest.

SMILES | CYP2C9 act | PostGolgi ctrl | CYP2C9 inhib | CYP2C19 activ | PostGolgi yeast | CYP2C19 inh
CCn1c(C)cc2c(c1=O)C(c1ccccc1)C(C(=O)OC)=C(N)O2 (stereo not given) | . | . | . | . | . | .
Cc1cc(C)c(O)c(-c2cc(C(=O)NCc3ccccc3)[nH]n2)c1 | . | 32 | . | . | . | .
CCCCCCC(=O)N1CCC(c2nc3c(nnn3Cc3ccccc3Cl)c(=O)[nH]2)CC1 | . | . | 93 | . | . | .
O=[N+]([O-])c1cccc(-n2nnnc2CN2CCCCCC2)c1 | . | . | . | . | . | 94.0
COC(=O)c1ccc(NC(=O)CN2CCN(c3ccccc3)CC2)cc1 | . | . | . | . | . | .
C/C(=N\O)C(=O)NCc1ccncc1 | . | . | . | . | . | .
CCOC(=O)c1cnc(SCc2nc(N)nc(Nc3ccc(F)cc3)n2)nc1N | . | . | 66 | . | . | 72
CCOc1cccc(-c2nn3c(-c4ccco4)nnc3s2)c1 | . | 43 | . | . | . | .
CCOC(=O)c1ccc(Nc2ncnc3nc[nH]c23)cc1 | . | . | . | . | . | .
Cc1cccc(C)c1N1CCN(c2ccc3nnc(C(F)(F)F)n3n2)CC1 | . | 48 | 89 | . | . | 64
Cc1ccc(S(=O)(=O)NCCN=C(CN2CCOCC2)NS(=O)(=O)c2ccc(C)cc2)cc1 | . | . | 76 | . | . | .
Clc1cc(Br)ccc1OCCOCCOc1cccc2cccnc12 | . | 60.3 | . | . | . | 66.2
CC(C)(C)c1ccc(OCC(O)CSc2ncn[nH]2)cc1 (stereo not given) | . | . | . | . | . | .
Cc1nc(NC(=O)c2ccccc2)sc1-c1csc(N)n1 | . | . | 54 | . | . | .
Cc1ccc(-c2noc(CCC(=O)NCCN3CCc4ccccc4C3)n2)cc1 | . | . | 71.6 | . | . | 84.4
COc1ccc(CCNC2CC(=O)N(C)C2=O)cc1OC (stereo not given) | . | . | . | . | . | .
CCN(CC)S(=O)(=O)c1cccc(-c2nnc(SCc3nc4ccccc4s3)o2)c1 | . | . | . | . | . | 93
CCc1nnc(NC(=O)CSc2nnc(-c3ccccc3O)n2-c2ccc(C)cc2C)s1 | . | . | . | . | . | .
COc1ccccc1CNC(=O)CCN1C(=O)COc2ccccc21 | . | . | . | . | . | 50
O=C1CCCCCN1CP(=O)(O)CCc1ccccc1 | . | . | . | . | . | .
CCN(CC)S(=O)(=O)c1ccc(NC(=O)C2CCCO2)cc1 (stereo not given) | . | . | . | . | . | .
NC(=O)c1ccc(-n2nnnc2SCc2ccccc2)cc1 | . | . | . | . | . | 87
Cc1ccc(Cl)cc1N1CCN(Cc2nc3ccsc3c(=O)[nH]2)CC1 | . | . | . | . | . | 70
Cn1ncc2c(Nc3ccc(-c4ccccc4)cc3)ncnc21 | . | . | . | . | . | .
Cc1nc2c(C(=O)NCCC3=CCCCC3)c[nH]n2c(=O)c1Cl | . | . | 56.0 | . | . | .
SMILES | CYP2C9 act | PostGolgi ctrl | CYP2C9 inhib | CYP2C19 activ | PostGolgi yeast | CYP2C19 inh
CCOC(=O)C1=C(CSc2nc(C)ccc2C#N)OC(N)=C(C#N)C1c1cccc(OC)c1OC (stereo not given) | . | . | 97 | . | . | 97
N#Cc1cnn2c1nc(N1CCOCC1)c1ccccc12 | . | . | . | . | . | .
CCOC(=O)c1cnc(SCc2nc(N)nc(Nc3ccc(C)cc3)n2)nc1N | . | . | 54 | . | . | 54
COc1ccc(CCn2nnnc2C(CC(C)C)N2CCN(c3ncccn3)CC2)cc1OC (stereo not given) | . | . | 76.0 | . | . | .
Cc1ccc(NC(=O)c2cn(-c3cccc(C)n3)cn2)cc1 | . | . | . | . | . | .
Cc1nc(Nc2ccncc2)c2oc3ccccc3c2n1 | . | . | . | . | . | .
COC(=O)C1C(=O)C2=C(CC1C)NC(C)=C(C(=O)OCc1ccc(OC)cc1)C2c1ccc(C)o1 (stereo not given) | . | . | 80 | . | . | 61
CCOc1ccc2noc3c2c1C(=O)c1ccccc1-3 | . | . | . | . | . | .
